Bioassay records from PubChem.
The sample as a whole holds a higher share of hits than the screen did.
A1 inhib: inhibitors of A1. caspase activation, % (concentration not given with the values). MEF A1-2A-BIM cells, caspase-Glo luminescence, 3 h; percent of clofoctol signal, DMSO as zero. actives 0.51% (n = 21,000). AID 2241;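 active means most replicate scores above 10, or exactly half above 10 with mean activity above 10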;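 further: effector caspase 3 and 7 activity cleaving a DEVD luciferin substrate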
An asterisk follows results filed as active.

SMILES	A1 inhib
O=C1NC(=O)C(=C/C=C/c2ccccc2)C(=O)N1	2
C[C@@H]1O[C@@H](OC2CCC3(C)C4CCC5(C)C(C6=CC(=O)OC6)CCC5(O)C4CC[C@H]3C2)[C@H](O)[C@H](O)[C@H]1O (some centres not stated)	0
O=C(c1ccc2nc(N3CCCCC3)sc2c1)N1CCC2(CC1)OCCO2	-1
CCSc1nc2ccccc2c(=O)n1-c1cccc(OC)c1	0
C/C=C\C(=O)O[C@@H]1C[C@H]2O[C@@H]3C=C(C)C(=O)C[C@]3(C)[C@]1(C)[C@]21CO1	11*
CC(/C=C/[C@@]1(C)[C@H](C)CCC(=O)[C@@H]1C)=C\Cc1c(O)c(Cl)c(C)c(C=O)c1O	-1
O=C(CC[N+](=O)[O-])OC[C@H]1O[C@@H](O)[C@H](OC(=O)CC[N+](=O)[O-])[C@@H](OC(=O)CC[N+](=O)[O-])[C@@H]1OC(=O)CC[N+](=O)[O-]	-1
CCC(C)[C@H]1O[C@]2(C=C[C@@H]1C)C[C@@H]1C[C@@H](C/C=C(\C)[C@@H](OC3C[C@H](OC)C(O[C@H]4C[C@H](OC)[C@@H](O)[C@H](C)O4)[C@H](C)O3)[C@@H](C)/C=C/C=C3\CO[C@@H]4[C@H](O)C(C)=C[C@@H](C(=O)O1)[C@]34O)O2 (some centres not stated)	0
CC(=O)O[C@@H](c1nc2ccccc2c(=O)n1[C@@H]1C[C@@]2(OC1=O)c1ccccc1N1C(=O)[C@H](C)N(O)[C@@H]12)C(C)C	0
CC[C@@H]1/C=C\C=C\C[C@H](C)C(O)[C@](C)(O)C(=O)[C@H](C)C(O)[C@H](C)C(=O)[C@H](C)[C@@H](O)[C@H](C)/C=C/C(=O)O[C@H]2[C@@H](C)[C@@H](CC1)O[C@@]1(CC[C@@H](C)[C@@H](C[C@H](C)O)O1)[C@@H]2C (some centres not stated)	-1
CC(=O)NCC1CCCN2CCCCC12 (configuration not stated)	1
C=C1[C@@H](C)[C@H]2[C@H](Cc3ccccc3)NC(=O)[C@]23OC(=O)/C=C\[C@H](O)CCC[C@@H](C)C/C=C/[C@H]3[C@@H]1O	30*
Cc1nc(-c2ccccc2)nc(OC(=O)N(C)C)c1Oc1cccc(C(F)(F)F)c1	0
CCc1nc2ccccc2c(=O)n1-c1ccccc1Cl	0
COCc1cc(OC(=O)N(C)C)nc(COc2ccc(Cl)cc2)n1	1
CC1=CC2/C=C(\C)CCC(O)C(O)/C=C/C(=O)C23C(=O)NC(CC(C)C)C3C1C (configuration not stated)	77*
CCC1(CC)OC(c2cccnc2)Nc2ccccc21 (configuration not stated)	1
COc1ccc2c(c[n+](C)c3c4cc5c(cc4ccc23)OCO5)c1OC	161*
CC(C)n1[nH]c(=O)c2c1NC(=O)CSC2c1ccc(Br)cc1 (configuration not stated)	1
c1cncc(C2N=C(c3cnccn3)NN2)c1 (configuration not stated)	-3
CCC(C)(O)C(=O)O[C@H]1C(=O)O[C@@H]2C[C@H]3C(C)=CC(=O)[C@@H](O)[C@]3(C)[C@H]3[C@@]4(O)OC[C@]32[C@@H]1[C@@H](C)[C@H]4O (some centres not stated)	9
C=CC/C=C\C/C=C\CCCCCCCc1cc(O)cc(O)c1	0
C[C@@H]1CCC/C=C/[C@H]2C[C@@H](O)C[C@@H]2[C@@H](O)/C=C\C(=O)O1	5
COC[C@H]1OC(=O)c2coc3c2[C@@]1(C)C1=C(C3=O)C2CCC(=O)[C@@]2(C)C[C@H]1OC(C)=O (some centres not stated)	52*
O=[P+](c1ccccc1)c1ccccc1	0
